# Compounds with a hit are over-represented: about 9.2% of the library has one in this group of screens.
# SMN2 splice up: SMN2 splice variant enhancement | 210,000 tested, 2.8% active | HEK293 SMN2-luciferase splicing reporter, luminescence, 30-36 h | AID 1458 | Potency, µM (highest dose often 46.1 µM), for the others: top-dose activity change, positive = activation, actives largely listed as activators; also: % of control where 0% means no effect; nearly all actives have a fitted effect of over 55% in size
#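 HEK293 cells carry an SMN2 […]–luciferase reporter in which exon 7 inclusion puts luciferase in frame. Cells were plated 10-12 h before compound addition, then incubated 30-36 h at 37C. ONE-Glo luminescence was read; sodium butyrate at 4.5 mM final served as control.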
# FLuc modulator: counter-screen for miR-21 project: firefly luciferase inhibitors or activators. 360,000 tested, 6.9% active. purified FLuc, Km substrates, luminescence inhibition. P08659. Potency, µM (top dose mostly 57.5 µM), inactives show at the top dose activity change, negative = inhibition, actives largely listed as inhibitors;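 also: plate controls were vehicle for no effect and reference inhibitor for full effect; nearly all actives have a fitted effect of over 55% in size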
# Target sequence (P08659 whole entry, looked up): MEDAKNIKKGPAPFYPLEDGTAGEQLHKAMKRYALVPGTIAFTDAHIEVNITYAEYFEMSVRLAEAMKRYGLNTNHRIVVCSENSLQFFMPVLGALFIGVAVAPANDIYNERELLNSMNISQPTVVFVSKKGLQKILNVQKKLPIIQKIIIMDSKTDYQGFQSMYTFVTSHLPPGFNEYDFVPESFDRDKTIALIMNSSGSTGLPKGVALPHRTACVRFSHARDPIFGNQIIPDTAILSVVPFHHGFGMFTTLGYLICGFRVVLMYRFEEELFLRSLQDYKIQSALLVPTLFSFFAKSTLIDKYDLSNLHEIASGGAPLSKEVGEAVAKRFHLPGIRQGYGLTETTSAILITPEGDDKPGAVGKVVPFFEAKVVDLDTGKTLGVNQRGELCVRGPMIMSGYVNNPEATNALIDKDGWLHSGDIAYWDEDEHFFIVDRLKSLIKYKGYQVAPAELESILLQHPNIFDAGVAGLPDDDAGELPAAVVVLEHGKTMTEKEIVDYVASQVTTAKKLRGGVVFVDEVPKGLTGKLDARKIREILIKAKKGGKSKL
#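 Purified P. pyralis luciferase (10nM final) with 10uM D-luciferin and 10uM ATP (Km levels) in 50mM Tris acetate pH 7.5, 10mM Mg acetate, 0.01% Tween-20, 0.05% BSA; qHTS 6-point titration, ~60 µM downward; luminescence read.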
# ELG1 repair inh: blocks ELG1-dependent DNA repair in HEK293T cells. HEK293T ELG1-luciferase reporter, luminescence, 16 h; DNA damage induced by 5-fluorouridine. Potency, µM (series often up to 46.1 µM), without a hit: at the highest dose activity change, negative = inhibition, hits mostly inhibitors. 330,000 tested, 2.3% active; also: % is scaled to controls: 0 for no effect and ±100 for the full control effect; nearly all actives have a fitted effect of over 55% in size
#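 Step one: seed 2,000 cells per well. Step two: pin-transfer compound or DMSO alongside 5-fluorouridine. Step three: incubate 16 hr, 37 °C, 5% CO2. Step four: add ONE-Glo, wait 30 min, read luminescence.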
# Rab9 promoter act: activates the Rab9 promoter. Huh7 Rab9 promoter-luciferase reporter, luminescence, 24 h. Potency, µM (doses to about 9.22 µM), inactives show at the top dose activation, negative = inhibition, hits mostly activators. 320,000 tested, 2.8% active; also: % of control where 0% means no effect; nearly all actives have a fitted effect of over 60% in size
#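 Rab9 promoter-driven luciferase in stably transfected Huh7 cells; 1500 cells/well rested 2 h, exposed to compound in DMSO for 24 h at 37 °C, 5% CO2. Luminescence read 10 min after adding luciferase reagent at ambient temperature.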
# NPC1 promoter act: NPC1 promoter activation; Huh7 NPC1 promoter luciferase reporter, 24 h; Potency, µM (titrated, usually from 9.22 µM), without a hit: at the highest dose activation, hits mostly activators; 320,000 tested, 2.4% active; also: % of control where 0% means no effect; nearly all actives have a fitted effect of over 60% in size
#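 NPC1 promoter–luciferase Huh7 cells; 24 h compound; luminescence.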
# ELG1 genotoxic: inducers of genotoxicity in HEK293T ELG1-luciferase cells; HEK293T ELG1-luciferase reporter, luminescence, 16 h; Potency, µM (doses to about 46 µM), for inactives: top-dose activity change, positive = activation, hits mostly activators; 330,000 tested, 1.3% active; AID 504466; also: % of control where 0% means no effect; nearly all actives have a fitted effect of over 60% in size
#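 ELG1-luciferase HEK293T cells, 2,000/well; compound pinned in; 16 hr, 37 °C, 5% CO2; ONE-Glo, 30 min RT; luminescence on CCD imager.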
# An asterisk follows results filed as active; ? = inconclusive; nt = no result shown; [ ] = another dose, or the depositor's remark. Calls follow the shape of the dose curve; as a rule, active = well fitted curve in the direction sought with a large enough effect; inconclusive = small, poorly fitted or top-dose-only effect, or another doubt; inactive = no such curve, though single readings can be large; an effect the other way counts as inactive or inconclusive. Potency is read from the fitted curve at half-maximal effect.
SMILES,SMN2 splice up,FLuc modulator,ELG1 repair inh,Rab9 promoter act,NPC1 promoter act,ELG1 genotoxic
CCOc1ccccc1C(=O)Nc1ccc2nc3n(c(=O)c2c1)CCCCC3,nt,15.1µM*,-26.0%,4.9%,-7.4%,-0.8%
CCOCCCNC(=O)c1cc(Sc2ccc(F)cc2)nc2ccccc12,-11.5%[1.84 µM],-0.7%,18.4µM*,0.2%,0.2%,-9.8%
Cc1ccc(-c2cc(C(=O)N/N=C/c3c(C)nn(C)c3C)c3ccccc3n2)cc1C,?,0.601µM*,?,?,29.3%,?
O=C(Nc1ccccc1)N1CC2(CCN(C(=O)c3ccco3)CC2)C1,10.1%,nt,nt,nt,nt,nt
COC(=O)c1cccc(NC(=O)c2onc3c2CCCC3)c1,0.794µM*,0.849µM*,?,0.316µM*,0.398µM*,0.82µM*
CSc1ccc(/C=N/Nc2cccc(C(=O)O)c2)cc1,0.251µM*,0.0757µM*,?,0.0891µM*,?,0.073µM*
CC(C)c1ccc(S(=O)(=O)c2nnn3c2nc(NCCc2ccccc2)c2sccc23)cc1,nt,-5.8%,nt,nt,nt,nt
CC(=O)c1sc(NC(=O)c2cccc(N3C(=O)CCC3=O)c2)nc1-c1ccccc1,nt,?,20.6%,-1.5%,-1.6%,2.2%
N#Cc1cc2c(nc1SCC(=O)Nc1sc3c(c1C#N)CCC3)CCCC2,15.9%,4.2%,23.1%,?,?,13.6%
CC1CCCCN1C(=O)c1ccc(OC2CCN(S(=O)(=O)N(C)C)CC2)cc1 (stereo unspecified),nt,?,9.2µM*,-4.1%,-6.8%,-1.8%
Nc1nccc(-c2ccc(-n3cccc3)cc2)n1,14.8%,-12.2%,?,?,?,7.6%
COc1cccc(C(=O)Nc2nc3nc(C)c(Cc4ccccc4)c(=O)n3[nH]2)c1,23.4%,?,nt,nt,nt,nt
NC(=O)c1c(NC(=O)c2ccncc2)sc2c1CCCC2,-79.8%,10.7µM*,10.7%,?,?,5.0%
COc1ccc(-c2ccc(S(=O)(=O)n3nc(OC(=O)c4cccs4)cc3N)cc2)cc1,nt,-4.7%,8.3%,13.9%,-0.8%,-2.1%
COCCn1c(=O)c(-c2ccc(F)cc2)nc2cnc(Oc3cccc(Cl)c3)nc21,-9.0%,nt,nt,nt,nt,nt
O=C(/C=C/c1ccc(F)cc1)NC(=S)N1CCN(c2ccccn2)CC1,nt,21.3µM*,17.7%,2.51µM*,?,9.5%
O=S(=O)(Nc1nc2ccccc2nc1Nc1ccc(N2CCOCC2)cc1)c1cc(Cl)ccc1Cl,-71.9%,15.1µM*,?,-7.8%,-5.3%,-3.6%
Cc1ccc(S(=O)(=O)CCC(=O)c2ccc(F)cc2)cc1,nt,2.6%,7.9%,10.0%,-1.6%,-3.3%
COc1cccc(N2CCN(C(=O)c3nc4nc(C)cc(C)n4n3)CC2)c1,5.2%,-2.6%,-3.4%,-0.6%,-3.3%,0.5%
Cc1ccc(-n2cc(CNCCn3nc(C)cc3C)c(-c3ccc(F)cc3)n2)cc1,nt,26.9µM*,?,-12.0%,-7.3%,-6.4%
O=C(NCc1ccccc1)c1cccnc1,nt,1.0%,6.8%,-5.5%,-6.0%,-1.0%
CC(Sc1ccsc1[N+](=O)[O-])C(=O)NCc1ccco1 (stereo unspecified),-11.2%,-5.8%,6.8%,1.6%,-2.0%,-4.1%
Cc1ccc(S(=O)(=O)N(C)CCCC(=O)Nc2ccncc2)cc1,-71.7%,5.3%,5.8µM*,-6.6%,-0.8%,-18.4%
O=C(NCCCN1CCN(c2cccc(Cl)c2)CC1)c1ccc2nc(Cc3ccccc3)oc2c1,nt,-1.3%,nt,nt,nt,nt
CN1CCCN(C(=O)c2cc(-c3cccc4ccccc34)nc3ccccc23)CC1,nt,-18.7%,-22.2%,-5.2%,-3.8%,-7.9%
SMILES,SMN2 splice up,FLuc modulator,ELG1 repair inh,Rab9 promoter act,NPC1 promoter act,ELG1 genotoxic
N#CC(c1ccccc1O)N1N=C(c2ccccc2)CC1c1ccccc1 (stereo unspecified),nt,9.53µM*,?,?,16.2%,?
CCN1CCN(CCC(=O)Nc2ccc(C)cc2)CC1,nt,-0.6%,-3.3%,-1.5%,7.0%,0.8%
COc1cc(CC(NC(C)=O)C(=O)NC2CCN(c3nc(C)cc(C)c3C#N)CC2)cc(OC)c1 (stereo unspecified),-13.7%,4.7%,-9.6%,6.2%,-1.1%,-0.3%
COc1ccccc1NC(=O)Cn1nnc2sc3c(c2c1=O)CC(C)(C)OC3,nt,0.1%,20.6µM*,-1.1%,-1.9%,-1.3%
Cc1ccc(-n2c(C)c(C)c3c(NCCCO)ncnc32)cc1,nt,19µM*,?,2.51µM*,2.82µM*,?
Cc1ccc(-c2nn(CCC(=O)O)cc2/C=C\C(=O)c2ccc(Br)cc2)cc1,-39.5%,-14.6%,-2.8%,-2.5%,-14.9%,-4.0%
COC(=O)c1c(-n2c(C)cc(C=O)c2C)sc2c1CCCC2,-20.6%,12µM*,5.9%,1.8%,-3.5%,1.2%
CCc1ccccc1NC(=O)CN1C(=O)c2cccnc2Oc2ccc(Cl)cc21,nt,-8.1%,nt,nt,nt,nt
COc1cc([N+](=O)[O-])cc(/C=N/NC(=O)c2cc(-c3ccccc3)nc3ccccc23)c1O,nt,?,?,-10.1%,0.4%,?
COc1ccccc1-c1cc(C(=O)NCc2cccs2)no1,-2.8%,19µM*,?,-4.6%,13.0%,5.7%
CSC1=N/C(=C\c2ccc(F)cc2)C(=O)S1,-6.7%,-11.9%,12.4%,0.2%,2.0%,-4.7%
CCOc1cc(N2CCOCC2)c(OCC)cc1NC(=O)CN1C(=O)NC2(CCCCC2)C1=O,nt,6.2%,?,3.0%,-1.6%,-0.3%
C/C(=C\C[Si](C)(C)C)CCC=O,-8.7%,nt,nt,nt,nt,nt
Cc1csc(NC(=O)C(C)N2C(=O)c3ccccc3S2(=O)=O)n1 (stereo unspecified),nt,2.8%,-0.2%,5.0%,0.1%,0.0%
CCCc1cc(=O)[nH]c(SCc2cc(C(=O)OC)c(C)o2)n1,-3.4%,-1.4%,8.6%,-2.0%,1.1%,2.3%

# Screening results as filed in PubChem.
